The supplement of paper PMC9446081
± gives the standard deviation of the averaged measurements.

Molecular target: MurC (UniProt C4ZRI6)
Experiment: relative enzymatic activity vs untreated control (fraction); higher = less inhibition
Settings: 100 µM; incubation time: 2 h at 37 C
Experimental: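 In vitro enzymatic inhibition assays (ProFoldin kits) for 12 purified essential E. coli enzymes or complexes, each treated with 218 active antibacterial compounds at 100 µM for 2 h at 37°C. Read-outs were fluorescence or absorbance (phosphate detection, dye binding), converted to activity via standard curves and expressed relative to untreated DMSO controls.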

Sequence of MurC (C4ZRI6 whole entry, looked up): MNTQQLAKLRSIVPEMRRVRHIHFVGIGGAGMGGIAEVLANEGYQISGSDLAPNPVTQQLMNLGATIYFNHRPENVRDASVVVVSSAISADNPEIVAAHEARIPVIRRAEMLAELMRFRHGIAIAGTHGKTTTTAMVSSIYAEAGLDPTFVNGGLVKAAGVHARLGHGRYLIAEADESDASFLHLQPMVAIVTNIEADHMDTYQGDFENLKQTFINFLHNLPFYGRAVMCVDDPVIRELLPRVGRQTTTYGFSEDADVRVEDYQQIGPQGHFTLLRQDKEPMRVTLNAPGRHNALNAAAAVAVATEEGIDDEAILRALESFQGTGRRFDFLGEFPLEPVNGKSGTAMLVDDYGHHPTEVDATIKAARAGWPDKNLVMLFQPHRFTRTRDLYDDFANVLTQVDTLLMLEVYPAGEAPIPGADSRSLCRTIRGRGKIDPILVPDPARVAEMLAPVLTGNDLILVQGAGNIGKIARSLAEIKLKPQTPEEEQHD

SMILES | relative enzymatic activity
CC(C)[C@@H](CC[C@@H](C)[C@H]1CC[C@H]2[C@@H]3[C@H](O)C[C@H]4C[C@@H](NCCCNCCCCN)CC[C@]4(C)[C@H]3CC[C@]12C)OS(=O)(=O)O | 0.882 ± 0.078
NC(=O)N/N=C/c1ccc([N+](=O)[O-])o1 | 1.08 ± 0.033
O=C(O)P(=O)(O)O | 0.972 ± 0.058
NC[C@H]1OB(O)c2c(OCCCO)cccc21 | 0.977 ± 0.052
Cl.O=C(O)c1cn(-c2ccc(F)cc2)c2cc(N3CCNCC3)c(F)cc2c1=O | 0.836 ± 0.012
O=C1CN(/N=C/c2ccc([N+](=O)[O-])o2)C(=O)N1 | 1.33 ± 0.34
CC(=O)On1cc(F)c(=O)[nH]c1=O | 1.07 ± 0.079
CC[C@H]1OC(=O)[C@H](C)[C@@H](O[C@H]2C[C@@](C)(OC)[C@@H](O)[C@H](C)O2)[C@H](C)[C@@H](O[C@@H]2O[C@H](C)C[C@H](N(C)C)[C@H]2O)[C@](C)(O)C[C@@H](C)C(=O)[C@H](C)[C@@H](O)[C@]1(C)O | 0.959 ± 0.064
CON=C(C(=O)NC1C(=O)N2C(C(=O)OCOC(=O)C(C)(C)C)=C(C=Cc3scnc3C)CSC12)c1csc(N)n1 (stereo not given) | 0.659 ± 0.044
N[C@@H]1CN(c2c(F)cc3c(=O)c(C(=O)O)cn([C@@H]4C[C@@H]4F)c3c2Cl)CC12CC2 | 0.971 ± 0.044
CC[C@@H]1OC(=O)[C@H](C)[C@@H](O[C@H]2C[C@@](C)(OC)[C@@H](O)[C@H](C)O2)[C@H](C)[C@@H](O[C@@H]2O[C@H](C)C[C@H](N(C)C)[C@H]2O)[C@](C)(O)C[C@@H](C)/C(=N\OCOCCOC)[C@H](C)[C@@H](O)[C@]1(C)O | 0.962 ± 0.064
Nc1c2ccccc2nc2ccccc12 | 0.998 ± 0.044
CC1CCc2c(N3CCC(O)CC3)c(F)cc3c(=O)c(C(=O)O)cn1c23 (stereo not given) | 0.92 ± 0.079
CC1(C)S[C@@H]2[C@H](NC(=O)[C@H](NC(=O)N3CCNC3=O)c3ccccc3)C(=O)N2[C@H]1C(=O)O | 0.907 ± 0.097
CCn1nc(C(=O)O)c(=O)c2cc3c(cc21)OCO3 | 1.01 ± 0.11
CCn1cc(C(=O)O)c(=O)c2cc(F)c(N3CCNCC3)nc21 | 0.948 ± 0.15
N[C@@H]1CC[C@@H](c2ccc(Cl)c(Cl)c2)c2ccccc21 | 0.806 ± 0.12
CC[C@H]1OC(=O)[C@H](C)[C@@H](O[C@H]2C[C@@](C)(OC)[C@@H](O)[C@H](C)O2)[C@H](C)[C@@H](O[C@@H]2O[C@H](C)C[C@H](N(C)C)[C@H]2O)[C@](C)(OC)C[C@@H](C)C(=O)[C@H](C)[C@@H](O)[C@]1(C)O | 1.01 ± 0.14
C/C(=C\C(=O)OCCCCCCCCC(=O)O)C[C@@H]1OC[C@H](C[C@@H]2O[C@H]2[C@@H](C)[C@H](C)O)[C@@H](O)[C@H]1O | 0.891 ± 0.065
CC(O)C1C(=O)N2C(C(=O)O)=C(SC3CNC(C(=O)N(C)C)C3)C(C)C12 (stereo not given) | 0.359 ± 0.25

SMILES | relative enzymatic activity
CCn1cc(C(=O)O)c(=O)c2cc(F)c(N3CCNCC3)cc21 | 1 ± 0.082
CCn1cc(C(=O)O)c(=O)c2cnc(N3CCNCC3)nc21 | 0.99 ± 0.052
Nc1ncn(C2OC(CO)C(O)C2O)c(=O)n1 (stereo not given) | 0.989 ± 0.025
CN(C)CCC=C1c2ccccc2COc2ccc(CC(=O)O)cc21.Cl | 0.905 ± 0.018
NCC1OC(OC2C(N)CC(N)C(OC3OC(CO)C(O)C(N)C3O)C2O)C(N)CC1O (stereo not given) | 1.11 ± 0.046
COC1C=COC2(C)Oc3c(C)c(O)c4c(O)c(c(C=NN5CCN(C6CCCC6)CC5)c(O)c4c3C2=O)NC(=O)C(C)=CC=CC(C)C(O)C(C)C(O)C(C)C(OC(C)=O)C1C (stereo not given) | 0.182 ± 0.016
Nc1nc(C(=CCC(=O)O)C(=O)NC2C(=O)N3C(C(=O)O)=CCSC23)cs1 (stereo not given) | 0.885 ± 0.2
CCn1cc(C(=O)O)c(=O)c2cc(F)c(N3CCNC(C)C3)c(F)c21.Cl (stereo not given) | 0.984 ± 0.05
CN(C)c1ccc(O)c2c1CC1CC3C(N(C)C)C(O)=C(C(N)=O)C(=O)C3(O)C(O)=C1C2=O.Cl (stereo not given) | 1.05 ± 0.025
CN(C)CCOC(c1ccccc1)c1ccccc1.Cn1c(=O)c2[nH]c(Cl)nc2n(C)c1=O | 1.02 ± 0.026
C=C1c2cccc(O)c2C(=O)[C@@H]2C(=O)[C@]3(O)C(=O)[C@@H](C(N)=O)C(=O)[C@@H](N(C)C)[C@@H]3[C@@H](O)[C@H]12 | 1.03 ± 0.034
CC(NCCCc1cccc(C(F)(F)F)c1)c1cccc2ccccc12.Cl (stereo not given) | 0.985 ± 0.092
CC[C@@H](C)CCCCC(=O)N[C@@H](CCN)C(=O)N[C@H](C(=O)N[C@@H](CCN)C(=O)N[C@H]1CCNC(=O)[C@H]([C@@H](C)O)NC(=O)[C@H](CCN)NC(=O)[C@H](CCN)NC(=O)[C@H](CC(C)C)NC(=O)[C@@H](Cc2ccccc2)NC(=O)[C@@H](CCN)NC1=O)[C@@H](C)O | 1.03 ± 0.032
NCCCC[C@H](NC(=O)[C@@H](NC(=O)[C@H](Cc1c[nH]c2ccccc12)NC(=O)[C@H](CCCCN)NC(=O)[C@H](CCCCN)NC(=O)[C@H](Cc1c[nH]c2ccccc12)NC(=O)[C@H](Cc1c[nH]c2ccccc12)NC(=O)[C@H](CCCCN)NC(=O)[C@@H](N)CCCCN)C(c1ccccc1)c1ccccc1)C(N)=O | 0.995 ± 0.015
CN(C)C1C(O)=C(C(N)=O)C(=O)C2(O)C(O)=C3C(=O)c4c(O)ccc(Cl)c4C(C)(O)C3CC12.Cl (stereo not given) | 1.05 ± 0.02
O=c1[nH]c(=O)n([C@H]2C[C@H](O)[C@@H](CO)O2)cc1F | 0.993 ± 0.019
CN1CCN(c2c(F)cc3c(=O)c(C(=O)O)cn4c3c2SCC4)CC1 | 0.895 ± 0.076
O=C(NO)c1cn(-c2cccc(C(=O)N3CCC4(CC3)C(=O)NCN4c3ccccc3)c2)nn1 | 0.552 ± 0.15
CN[C@@H]1[C@H](O[C@H]2[C@H](O[C@@H]3[C@@H](O)[C@H](O)[C@@H](NC(=N)N)[C@H](O)[C@H]3NC(=N)N)O[C@@H](C)[C@]2(O)CO)O[C@@H](CO)[C@H](O)[C@H]1O.CN[C@@H]1[C@H](O[C@H]2[C@H](O[C@@H]3[C@@H](O)[C@H](O)[C@@H](NC(=N)N)[C@H](O)[C@H]3NC(=N)N)O[C@@H](C)[C@]2(O)CO)O[C@@H](CO)[C@H](O)[C@H]1O | 0.963 ± 0.063
Cl.NC1CCN(c2c(F)cc3c(=O)c(C(=O)O)cn(C4CC4)c3c2Cl)C1 (stereo not given) | 1.06 ± 0.063
